# Records with an inconclusive call do not appear. Unmarked numbers belong to inactive results. Calls of active or inactive are those of the source. The call rests on the fitted dose curve; in most records, active means well fitted cell-killing curve with a large enough effect in the repeat runs; inconclusive means weak or mixed curves, or effect the other way; inactive means flat fitted curve, though single readings scatter.
# Assay: cAMP Responsive Elements (CRE) small molecule antagonists, cell-based qHTS assay: qHTS cell viability counter screen (AID 2060913); further: nearly all actives have a fitted effect of over 40% in size
# Details: CRE-bla HEK293T viability, CellTiter-Glo luminescence, 5 h; series mostly up to 92.4 µM; viability change, negative = cytotoxic: at the top concentration
# Method in brief: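 Steps: cells plated and held 18 hrs at 37 C/5% CO2; compounds and NKH477 (0.25 uM final) added; 3 hrs incubation; reporter substrate read; CellTiter-Glo added to measure cytotoxicity by luminescence.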
# On the % scale 0 is the no-effect control and ±100 the full control effect.
Structure (SMILES),"viability change, negative = cytotoxic",Potency
CC(C)(Cc1c[nH]c2ccccc12)NCC(O)COc1ccccc1C#N (stereo not given),-5.67% [at 42.5 µM],
C[C@@H]1CC[C@H]2C(C)(C)[C@H]3C[C@@]12CC[C@@]3(C)O,-10.9%,
Nc1ccccc1S(=O)(=O)O,-8.22%,
CCCCCCCCCCCCCCCS(=O)(=O)Oc1ccccc1,0.0892% [at 42.5 µM],
CC1(C)OC[C@@H]2O[C@@]3(C(=O)O)OC(C)(C)O[C@H]3[C@@H]2O1,,inactive
Cc1cncc(C)c1,-5.53%,
N#Cc1c(F)cccc1F,-3.11%,
Cc1ccc(/C=N/n2c(-c3ccccc3)csc2=S)cc1,-8.94% [at 42.5 µM],
CCCCCCCCCCN,,inactive
CCC(C)SSC(C)CC (stereo not given),0.544%,
CC1CN(c2cc3c(cc2F)c(=O)c(C(=O)O)cn3-c2ccc(F)cc2F)CCN1 (stereo not given),0.301% [at 8.39 µM],
CC(C)Cc1ccc(C(C)C(=O)O)cc1 (stereo not given),,inactive
CC(CCC(=O)O)C(=O)O (stereo not given),-0.678%,
CCCCCCCCCC[N+](C)(C)[O-],4.98%,
C/C=C/c1ccc(OC)cc1,,inactive
CCCCC,3.57%,
CCCCCC=CCC=CCCCCCCCC(=O)OCC,-2.11% [at 42.5 µM],
COc1ccc(/C=C/C(=O)c2ccc(OC)cc2OC)cc1,15.7% [at 42.5 µM],
CCCCCCOc1ccc(N)cc1,-0.155%,
CC1(C)C(=O)C(C)(C)C1=O,5.88%,

Structure (SMILES),"viability change, negative = cytotoxic",Potency
CCOC(=O)C1=NOC(c2ccccc2)(c2ccccc2)C1,1.1%,
CC(C)C(=O)Nc1cccc(C2CN3CCSC3=N2)c1 (stereo not given),-4.71% [at 42.5 µM],
CCCOC(=O)C(C)O (stereo not given),-8.76%,
CCCCCCCCCCOC(C)=O,0.794%,
FB(F)F,7.11%,
CCn1cc(C(=O)O)c(=O)c2ccc(C)nc21,,inactive
Cc1cc(Nc2ccc(O)cc2)ccc1N,-4.47%,
CCN(CC)CC,-16%,
CC12CCC(C1)C(C)(C)C2O (stereo not given),-6.31%,
CCOC(=O)c1cccnc1,4.14% [at 42.5 µM],
CC[N+](CC)(CC)Cc1ccccc1,22.1%,
O=C1OC2(c3ccccc31)c1cc(I)c(O)c(I)c1Oc1c2cc(I)c(O)c1I,,inactive
CCCC(C)CC (stereo not given),-10.3%,
C[C@@H]1C[C@H]2[C@@H]3CCC4=CC(=O)C=C[C@]4(C)[C@@]3(F)[C@@H](O)C[C@]2(C)[C@H]1C(=O)CO,-5.67% [at 42.5 µM],
NC(N)=NC(=O)c1nc(Cl)c(N)nc1N,,inactive
CCOC=C(C(=O)OCC)C(=O)OCC,6.22%,
CC/C=C\CCO,-0.677%,
O=[N+]([O-])c1cccc(S(=O)(=O)NCCNS(=O)(=O)c2cccc([N+](=O)[O-])c2)c1,4.66% [at 42.5 µM],
NC(=Nc1ccccc1)Nc1ccccc1,,inactive
N#CCCN(CCO)CCO,1.49%,

# Assay: cAMP Responsive Elements (CRE) small molecule agonists, cell-based qHTS assay: qHTS cell viability counter screen (AID 2060914);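 further: viability read after 3 h of compound exposure; nearly all actives have a fitted effect of over 50% in size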
# Details: CRE-bla HEK293T viability, CellTiter-Glo luminescence, 5 h; series mostly up to 92.4 µM; activity change, negative = cytotoxicity: at the top concentration
# Method in brief: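 CRE-bla HEK 293T cells, plated 18 h at 37 °C, were exposed to compounds for 3 h at 37 °C/5% CO2. Viability was then measured in the same wells by CellTiter-Glo luminescence after 30 min at room temperature.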
Structure (SMILES),"activity change, negative = cytotoxicity",Potency
CC(C)(Cc1c[nH]c2ccccc12)NCC(O)COc1ccccc1C#N (stereo not given),-0.322% [at 42.5 µM],
C[C@@H]1CC[C@H]2C(C)(C)[C@H]3C[C@@]12CC[C@@]3(C)O,-6.25%,
Nc1ccccc1S(=O)(=O)O,9.32%,
CCCCCCCCCCCCCCCS(=O)(=O)Oc1ccccc1,0.974% [at 42.5 µM],
CC1(C)OC[C@@H]2O[C@@]3(C(=O)O)OC(C)(C)O[C@H]3[C@@H]2O1,,inactive
Cc1cncc(C)c1,1.72%,
N#Cc1c(F)cccc1F,-1.12%,
Cc1ccc(/C=N/n2c(-c3ccccc3)csc2=S)cc1,-19.7% [at 42.5 µM],
CCCCCCCCCCN,,inactive
CCC(C)SSC(C)CC (stereo not given),-2.91%,
CC1CN(c2cc3c(cc2F)c(=O)c(C(=O)O)cn3-c2ccc(F)cc2F)CCN1 (stereo not given),-0.163% [at 8.39 µM],
CC(C)Cc1ccc(C(C)C(=O)O)cc1 (stereo not given),,inactive
CC(CCC(=O)O)C(=O)O (stereo not given),-1.5%,
CCCCCCCCCC[N+](C)(C)[O-],1.63%,
C/C=C/c1ccc(OC)cc1,,inactive
CCCCC,1.27%,
CCCCCC=CCC=CCCCCCCCC(=O)OCC,2.21% [at 42.5 µM],
COc1ccc(/C=C/C(=O)c2ccc(OC)cc2OC)cc1,11.7% [at 42.5 µM],
CCCCCCOc1ccc(N)cc1,-11%,
CC1(C)C(=O)C(C)(C)C1=O,1.74%,

Structure (SMILES),"activity change, negative = cytotoxicity",Potency
CCOC(=O)C1=NOC(c2ccccc2)(c2ccccc2)C1,-5.13%,
CC(C)C(=O)Nc1cccc(C2CN3CCSC3=N2)c1 (stereo not given),4.68% [at 42.5 µM],
CCCOC(=O)C(C)O (stereo not given),-1.02%,
CCCCCCCCCCOC(C)=O,5.73%,
FB(F)F,-9.92%,
CCn1cc(C(=O)O)c(=O)c2ccc(C)nc21,,inactive
Cc1cc(Nc2ccc(O)cc2)ccc1N,-0.886%,
CCN(CC)CC,-1.77%,
CC12CCC(C1)C(C)(C)C2O (stereo not given),12.1%,
CCOC(=O)c1cccnc1,-20.5% [at 42.5 µM],
CC[N+](CC)(CC)Cc1ccccc1,1.91%,
O=C1OC2(c3ccccc31)c1cc(I)c(O)c(I)c1Oc1c2cc(I)c(O)c1I,,inactive
CCCC(C)CC (stereo not given),-0.0065%,
C[C@@H]1C[C@H]2[C@@H]3CCC4=CC(=O)C=C[C@]4(C)[C@@]3(F)[C@@H](O)C[C@]2(C)[C@H]1C(=O)CO,5.7% [at 42.5 µM],
NC(N)=NC(=O)c1nc(Cl)c(N)nc1N,,inactive
CCOC=C(C(=O)OCC)C(=O)OCC,1.72%,
CC/C=C\CCO,1.33%,
O=[N+]([O-])c1cccc(S(=O)(=O)NCCNS(=O)(=O)c2cccc([N+](=O)[O-])c2)c1,-4.63% [at 42.5 µM],
NC(=Nc1ccccc1)Nc1ccccc1,3.84% [at 42.5 µM],
N#CCCN(CCO)CCO,0.453%,

# Source: PubChem BioAssay (Tox21)
